“And” between values parts separate entries of the source, which are not always exact repeats. Identical values can stand only once. Inconclusive results are not listed. Some structures have more than one record in an assay (separate samples or runs), and their calls can disagree. The source made the active and inactive calls. Unless noted, the call rests on the fitted dose curve; in most records, active means well fitted curve in the direction sought with a large enough effect in the repeat runs; inconclusive means weak or mixed curves; inactive means no such curve, though single readings can be large; an effect the other way counts as inactive or inconclusive.

A short description of test [1]: Caspase-3/7 induction in HepG2 cells by small molecules, qHTS assay (AID 1346978). Further: nearly all actives have a fitted effect of over 15% in size. The gist of the method: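 Wild-type HepG2 cells, 2,000/well, settled 5 hr at 37 C and 5% CO2, then compound-treated for 17 hr; caspase-3/7 activity read by luminescent Caspase-Glo 3/7 after 30 min at room temperature.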
On the technique in general: Quantitative high-throughput screening tests each substance at several concentrations.

Test [2] can be described thus: Caspase-3/7 induction in CHO-K1 cells by small molecules, qHTS cell viability counter screen (AID 1346979). Further: nearly all actives have a fitted effect of over 35% in size. The gist of the method: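 Seeding: 1,500 CHO-K1 cells/well. Rest: 5hr, 37C. Treatment: compounds in DMSO, 16hr. Read: CellTiter-Fluor, 1hr, fluorescence.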
The nature of test [3]: Caspase-3/7 induction in CHO-K1 cells by small molecules, qHTS assay (AID 1346980). Further: nearly all actives have a fitted effect of over 15% in size. Summed up:
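Wild-type CHO-K1 cells exposed to compounds for 17hr at 37 C, 5% CO2. Caspase-3/7 activity then measured by Caspase-Glo 3/7 luminescence after 30min at room temperature.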

Test [4] deals with Nuclear receptor subfamily 1 group I member 2 (Homo sapiens) (UniProt O75469). As to the kind of experiment: Human pregnane X receptor (PXR) small molecule agonists, qHTS assay (AID 1346982). Further: nearly all actives have a fitted effect of over 35% in size. Further: potency means the concentration at half of the fitted maximal effect. The gist of the method: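 PXR-Luc HepG2 reporter cells (CYP3A4-driven luciferase) in 5% charcoal-stripped FBS medium, plated 5 h before compound addition, then treated 24 h at 37C. Luciferase read by ONE-Glo luminescence after 30 min at room temperature.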

Test [5] deals with Nuclear receptor subfamily 1 group I member 2 (Rattus norvegicus) (UniProt Q9R1A7). Kind of test: Rat pregnane X receptor (rPXR) activation by small molecules, qHTS assay (AID 1346983). Further: nearly all actives have a fitted effect of over 20% in size. The conditions noted are these: rPXR luciferase reporter cells, One-Glo luminescence, 24 h; stronger effect = higher value. Summed up:
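Cell-based rPXR activation assay: rPXR cells, 2,000 per well, rested 5hr at 37 C, then exposed to compounds in DMSO for 24 hr at 37 C. Luciferase activity read by One-Glo luminescence after 30 min at room temperature.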

Test [6] has as its target Nuclear receptor subfamily 1 group I member 2 (Homo sapiens) (UniProt O75469). Kind of test: CYP3A4 induction through human pregnane X receptor (PXR) by small molecules, qHTS assay (AID 1346984). Further: nearly all actives have a fitted effect of over 40% in size. Summed up: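 DPX-2 HepG2 cells carrying a PXR response element and CYP3A4-promoter luciferase construct, treated with compounds 24 hr at 37C. Then P450-Glo CYP3A4 Luciferin-IPA substrate (3uM final) for 3 hr at 37C, One-Glo added, luminescence read.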

Test [7] has the same target. Kind of test: Human pregnane X receptor (PXR) activation by small molecules, qHTS assay (AID 1346985). Further: nearly all actives have a fitted effect of over 40% in size. Summed up:
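DPX-2 cells (HepG2 co-transfected with a PXR response element and a CYP3A4-promoter luciferase construct) were seeded at 2,000 per well, rested 5 hr at 37C, then exposed to DMSO-dissolved compounds for 24 hr. Activation was read as luciferase luminescence.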

The target of test [8] is Acetylcholinesterase (Homo sapiens) (UniProt P22303). Kind of test: Acetylcholinesterase (AChE) small molecule antagonists: enzyme-based qHTS assay (AID 1347397; calls by dose curve; further: nearly all actives have a fitted effect of over 55% in size). The following applies: Potency: AChE enzyme activity inhibition. Summed up:
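Recombinant human AChE (50 mU/mL) preincubated with compound 30 min at room temperature; acetylthiocholine plus DTNB then added, and thiocholine formation read colorimetrically after 10 min at room temperature. DMSO served as vehicle control.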

Test [9] has the same target. Kind of test: Acetylcholinesterase (AChE) small molecule antagonists: fluorescence cell-based qHTS assay (AID 1347398; calls by dose curve; further: nearly all actives have a fitted effect of over 50% in size). The following applies: Potency: AChE activity. The gist of the method:
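SH-SY5Y cells (2000/well), attached overnight, incubated with compound 30 min at 37 C. Acetylthiocholine plus Thiolite Green then added for 40 min at room temperature. Thiocholine fluorescence (Ex/Em 490/520 nm) reports cellular AChE activity.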

Test [10] has as its target Cytochrome P450 2D6 (Homo sapiens) (UniProt P10635). As to the kind of experiment: Cytochrome P450 Family 2 Subfamily D Member 6 (CYP2D6) small molecule antagonists: luciferase reporter qHTS assay (AID 1671196). Further: nearly all actives have a fitted effect of over 50% in size. Further: potency means the concentration at half of the fitted maximal effect. Summed up: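 Cell-free P450-Glo system: CYP2D6 with proluciferin substrate was pre-incubated with compound for 10 min, then reacted with NADPH regeneration for 1 h at room temperature. Luciferin product was detected after 20 min, and data were reported as relative luminescence units.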
For orientation: Reporter assays use an easily measured gene product as a stand-in for the process of interest.

For test [11], the target named is Cytochrome P450 2C19 (Homo sapiens) (UniProt P33261). As to the kind of experiment: Cytochrome P450 Family 2 Subfamily C Member 19 (CYP2C19) small molecule antagonists: luciferase reporter qHTS assay (AID 1671197). Further: nearly all actives have a fitted effect of over 65% in size. Further: potency means the concentration at half of the fitted maximal effect. The gist of the method:
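CYP2C19 P450-Glo, 1536-well qHTS. Cpd + enzyme/proluciferin substrate 10 min RT; + NADPH regen, 37C 1 h; stop with luciferin detection reagent, 20 min RT, luminescence (RLU). Pos ctrl ketoconazole.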

For test [12], the target named is Cytochrome P450 2C9 (Homo sapiens) (UniProt P11712). Kind of test: Cytochrome P450 Family 2 Subfamily C Member 9 (CYP2C9) small molecule antagonists: luciferase reporter qHTS assay (AID 1671198). Further: nearly all actives have a fitted effect of over 50% in size. Further: potency means the concentration at half of the fitted maximal effect. Summed up:
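P450-Glo proluciferin substrate with CYP2C9 enzyme; 10 min RT preincubation, then NADPH regeneration 1 h at 37C; luciferin detection reagent 20 min RT, luminescence in relative luminescence units.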

For test [13], the target named is Cytochrome P450 1A2 (Homo sapiens) (UniProt P05177). Kind of test: Cytochrome P450 Family 1 Subfamily A Member 2 (CYP1A2) small molecule antagonists: luciferase reporter qHTS assay (AID 1671199). Further: nearly all actives have a fitted effect of over 50% in size. Further: potency means the concentration at half of the fitted maximal effect. Summed up:
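P450-Glo CYP1A2 enzyme–proluciferin substrate mix with compound 10 min at room temperature, then NADPH regeneration 1 h at room temperature. Luciferin detection reagent added, luminescence read after 20 min; furafylline positive control.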

Test [14] concerns the target Voltage-gated inwardly rectifying potassium channel KCNH2 (Homo sapiens) (UniProt Q12809). Kind of test: Human Ether-a-go-go-Related Gene (hERG) channel small molecule antagonists: fluorescence cell-based qHTS assay (AID 1671200). Summed up:
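First, 1000 cells per well are seeded and cultured overnight at 37 C. Next, FluxOR II dye is loaded for 1 h at room temperature, protected from light. After 10 more minutes, stimulus is added and fluorescence is read.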
For orientation: Block of hERG is tested as a sign of cardiac risk.

In test [15] the target is Cytochrome P450 3A4 (Homo sapiens) (UniProt P08684). As to the kind of experiment: Cytochrome P450 Family 3 Subfamily A Member 4 (CYP3A4) small molecule antagonists: luciferase reporter qHTS assay (AID 1671201). Summed up: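 Enzyme and proluciferin substrate are mixed with test chemicals for 10 min, then NADPH regeneration system drives turnover for 1 h at room temperature. A detection reagent halts the reaction; luminescence after 20 min gives relative activity.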

The nature of test [16]: Caspase-3/7 induction in HepG2 cells by small molecules, qHTS cell viability counter screen (AID 1346981). Further: series mostly up to about 92 µM; nearly all actives have a fitted effect of over 30% in size. Summed up:
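Wild-type HepG2 cells, 2,000/well, settled 5 hr at 37 C, 5% CO2 before compound addition. Viability read by CellTiter-Fluor fluorescence, reagent added after 16 hr compound exposure, then 1 hr at 37C, in the same wells as the caspase read.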
On the % scale 0 is the no-effect control and ±100 the full control effect.

Nuclear receptor subfamily 1 group I member 2 (Homo sapiens), sequence (O75469 whole entry, looked up): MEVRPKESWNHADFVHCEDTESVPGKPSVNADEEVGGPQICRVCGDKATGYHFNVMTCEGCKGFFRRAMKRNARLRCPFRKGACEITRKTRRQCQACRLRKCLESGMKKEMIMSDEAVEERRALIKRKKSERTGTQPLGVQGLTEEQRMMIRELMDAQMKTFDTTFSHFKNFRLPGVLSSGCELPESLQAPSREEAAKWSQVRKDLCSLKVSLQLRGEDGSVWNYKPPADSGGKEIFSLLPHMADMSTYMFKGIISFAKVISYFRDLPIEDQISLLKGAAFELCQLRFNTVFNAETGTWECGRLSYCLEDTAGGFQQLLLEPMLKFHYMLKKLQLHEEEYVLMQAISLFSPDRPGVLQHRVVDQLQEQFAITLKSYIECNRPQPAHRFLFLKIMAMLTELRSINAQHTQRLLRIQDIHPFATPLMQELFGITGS
Nuclear receptor subfamily 1 group I member 2 (Rattus norvegicus), sequence (Q9R1A7 whole entry, looked up): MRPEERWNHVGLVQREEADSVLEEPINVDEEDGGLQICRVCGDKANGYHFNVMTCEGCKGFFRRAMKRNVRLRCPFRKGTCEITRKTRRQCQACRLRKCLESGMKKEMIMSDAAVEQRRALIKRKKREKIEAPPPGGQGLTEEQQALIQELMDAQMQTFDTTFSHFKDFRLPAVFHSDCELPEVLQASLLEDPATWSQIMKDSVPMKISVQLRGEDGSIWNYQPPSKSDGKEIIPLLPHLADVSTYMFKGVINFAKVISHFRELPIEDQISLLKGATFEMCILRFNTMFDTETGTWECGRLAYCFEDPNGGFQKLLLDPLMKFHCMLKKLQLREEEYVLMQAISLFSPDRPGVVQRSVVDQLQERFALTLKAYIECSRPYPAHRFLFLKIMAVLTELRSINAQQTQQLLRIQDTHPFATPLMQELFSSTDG
Voltage-gated inwardly rectifying potassium channel KCNH2 (Homo sapiens), sequence (Q12809 whole entry, looked up): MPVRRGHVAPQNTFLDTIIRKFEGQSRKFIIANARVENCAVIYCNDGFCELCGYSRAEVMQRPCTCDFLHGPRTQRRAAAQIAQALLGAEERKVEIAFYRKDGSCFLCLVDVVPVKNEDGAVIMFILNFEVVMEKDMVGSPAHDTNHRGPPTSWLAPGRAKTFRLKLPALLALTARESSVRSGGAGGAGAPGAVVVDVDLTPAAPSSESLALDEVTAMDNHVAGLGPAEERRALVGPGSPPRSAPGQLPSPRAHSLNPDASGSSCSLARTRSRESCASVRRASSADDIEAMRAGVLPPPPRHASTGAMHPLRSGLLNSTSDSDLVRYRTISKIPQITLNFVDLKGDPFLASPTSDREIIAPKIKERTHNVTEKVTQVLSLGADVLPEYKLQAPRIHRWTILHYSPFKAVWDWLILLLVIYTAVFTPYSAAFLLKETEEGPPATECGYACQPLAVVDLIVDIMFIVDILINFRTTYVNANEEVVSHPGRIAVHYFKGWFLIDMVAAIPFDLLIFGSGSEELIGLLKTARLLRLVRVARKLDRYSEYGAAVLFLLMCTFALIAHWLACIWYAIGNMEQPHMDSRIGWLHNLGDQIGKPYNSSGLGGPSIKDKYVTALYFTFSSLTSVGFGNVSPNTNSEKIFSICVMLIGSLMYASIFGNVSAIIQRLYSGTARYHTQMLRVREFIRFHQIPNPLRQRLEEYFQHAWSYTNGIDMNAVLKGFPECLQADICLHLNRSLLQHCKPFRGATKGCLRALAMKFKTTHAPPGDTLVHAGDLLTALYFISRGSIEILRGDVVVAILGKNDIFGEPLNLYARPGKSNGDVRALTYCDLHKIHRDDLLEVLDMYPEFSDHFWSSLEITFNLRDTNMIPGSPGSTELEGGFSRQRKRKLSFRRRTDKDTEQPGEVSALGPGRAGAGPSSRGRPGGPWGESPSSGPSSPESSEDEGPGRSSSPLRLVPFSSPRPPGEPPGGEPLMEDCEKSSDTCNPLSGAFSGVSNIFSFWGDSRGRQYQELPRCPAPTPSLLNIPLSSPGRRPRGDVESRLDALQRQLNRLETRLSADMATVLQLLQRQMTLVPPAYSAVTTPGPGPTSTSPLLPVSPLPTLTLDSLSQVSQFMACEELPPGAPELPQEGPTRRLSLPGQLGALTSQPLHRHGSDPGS
Cytochrome P450 1A2 (Homo sapiens), sequence (P05177 whole entry, looked up): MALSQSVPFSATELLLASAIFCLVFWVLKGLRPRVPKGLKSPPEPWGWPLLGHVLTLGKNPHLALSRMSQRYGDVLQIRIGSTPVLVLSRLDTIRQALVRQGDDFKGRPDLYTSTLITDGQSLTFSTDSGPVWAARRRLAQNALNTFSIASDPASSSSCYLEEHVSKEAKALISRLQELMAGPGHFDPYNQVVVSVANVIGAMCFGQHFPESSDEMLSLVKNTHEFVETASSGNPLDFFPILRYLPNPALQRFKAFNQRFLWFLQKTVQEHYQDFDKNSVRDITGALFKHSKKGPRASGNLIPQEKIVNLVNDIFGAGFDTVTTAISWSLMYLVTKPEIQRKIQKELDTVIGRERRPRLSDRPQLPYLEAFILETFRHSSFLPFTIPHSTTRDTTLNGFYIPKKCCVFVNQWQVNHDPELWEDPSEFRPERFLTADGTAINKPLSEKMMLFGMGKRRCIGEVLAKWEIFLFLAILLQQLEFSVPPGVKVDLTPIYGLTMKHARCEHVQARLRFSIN
Acetylcholinesterase (Homo sapiens), sequence (P22303 whole entry, looked up): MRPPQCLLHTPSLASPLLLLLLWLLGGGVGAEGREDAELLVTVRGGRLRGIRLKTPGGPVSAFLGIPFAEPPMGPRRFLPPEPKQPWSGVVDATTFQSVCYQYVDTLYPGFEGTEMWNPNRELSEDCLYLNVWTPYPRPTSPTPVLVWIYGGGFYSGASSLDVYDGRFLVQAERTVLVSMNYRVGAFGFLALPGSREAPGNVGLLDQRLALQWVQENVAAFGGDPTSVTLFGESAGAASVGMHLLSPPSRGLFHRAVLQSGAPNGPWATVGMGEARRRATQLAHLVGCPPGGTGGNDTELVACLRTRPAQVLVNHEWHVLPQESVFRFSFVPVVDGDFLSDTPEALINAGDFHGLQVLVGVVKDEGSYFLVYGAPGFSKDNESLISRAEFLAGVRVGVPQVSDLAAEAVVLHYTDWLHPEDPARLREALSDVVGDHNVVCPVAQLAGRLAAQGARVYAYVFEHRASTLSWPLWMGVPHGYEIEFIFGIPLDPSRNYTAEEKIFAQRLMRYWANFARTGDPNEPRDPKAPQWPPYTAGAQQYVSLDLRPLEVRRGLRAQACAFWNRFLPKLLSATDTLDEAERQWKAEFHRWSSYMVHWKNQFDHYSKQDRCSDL
Cytochrome P450 2C9 (Homo sapiens), sequence (P11712 whole entry, looked up): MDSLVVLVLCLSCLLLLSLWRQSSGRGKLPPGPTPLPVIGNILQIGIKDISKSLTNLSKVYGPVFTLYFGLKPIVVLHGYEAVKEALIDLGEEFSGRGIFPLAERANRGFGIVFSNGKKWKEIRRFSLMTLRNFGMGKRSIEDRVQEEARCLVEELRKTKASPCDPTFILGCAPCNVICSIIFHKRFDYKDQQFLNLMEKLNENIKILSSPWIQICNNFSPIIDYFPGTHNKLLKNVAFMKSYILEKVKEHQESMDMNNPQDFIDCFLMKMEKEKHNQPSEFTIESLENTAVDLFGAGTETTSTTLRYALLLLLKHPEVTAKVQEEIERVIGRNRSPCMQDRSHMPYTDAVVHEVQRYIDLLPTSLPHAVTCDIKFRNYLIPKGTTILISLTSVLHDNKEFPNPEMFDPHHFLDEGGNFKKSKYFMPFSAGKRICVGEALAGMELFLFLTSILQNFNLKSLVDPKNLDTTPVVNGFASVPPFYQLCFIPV
Cytochrome P450 2C19 (Homo sapiens), sequence (P33261 whole entry, looked up): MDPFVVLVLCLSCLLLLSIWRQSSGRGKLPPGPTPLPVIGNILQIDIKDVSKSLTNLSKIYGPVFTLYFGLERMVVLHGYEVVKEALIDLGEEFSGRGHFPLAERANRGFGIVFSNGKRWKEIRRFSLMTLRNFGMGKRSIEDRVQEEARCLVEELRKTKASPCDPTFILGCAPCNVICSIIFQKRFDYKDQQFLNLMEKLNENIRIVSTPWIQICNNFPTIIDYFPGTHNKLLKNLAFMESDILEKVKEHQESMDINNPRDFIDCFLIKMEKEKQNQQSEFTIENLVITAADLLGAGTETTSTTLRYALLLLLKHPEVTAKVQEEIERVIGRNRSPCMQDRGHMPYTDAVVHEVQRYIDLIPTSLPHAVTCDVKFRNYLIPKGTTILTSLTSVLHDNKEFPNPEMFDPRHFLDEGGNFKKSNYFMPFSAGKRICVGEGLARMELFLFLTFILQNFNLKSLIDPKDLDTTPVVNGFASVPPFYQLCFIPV
Cytochrome P450 2D6 (Homo sapiens), sequence (P10635 whole entry, looked up): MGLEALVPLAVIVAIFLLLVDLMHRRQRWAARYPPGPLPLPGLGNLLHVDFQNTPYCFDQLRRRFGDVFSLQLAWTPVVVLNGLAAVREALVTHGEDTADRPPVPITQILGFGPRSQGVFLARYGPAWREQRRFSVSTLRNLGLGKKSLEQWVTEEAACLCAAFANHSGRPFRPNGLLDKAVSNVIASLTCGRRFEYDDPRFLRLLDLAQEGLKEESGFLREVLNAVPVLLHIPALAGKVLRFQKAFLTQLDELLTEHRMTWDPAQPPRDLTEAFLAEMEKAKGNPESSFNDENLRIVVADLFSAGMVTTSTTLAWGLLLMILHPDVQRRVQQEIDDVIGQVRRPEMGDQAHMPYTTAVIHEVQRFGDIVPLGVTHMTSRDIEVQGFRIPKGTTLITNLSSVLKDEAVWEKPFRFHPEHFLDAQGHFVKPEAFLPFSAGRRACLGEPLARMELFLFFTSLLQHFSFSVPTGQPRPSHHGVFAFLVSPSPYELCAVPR

Take `O=c1[nH]c(=O)n(Cl)c(=O)n1Cl`: the Potency entry in test [1], in test [2], in test [3], in test [4], in test [7] and in [8] was “inactive” throughout. Besides, the Potency entry in test [9], in test [10], in test [12], in test [13], in test [14] and in test [15] was “inactive” each time. Further, in [5], the max activation was 0.0078% (inactive). The result in [6] was inactive. Also, the Potency in [11] was 56.4 µM (active) and inactive.
On to `Nc1ccc(Cl)cc1`, for which the Potency entry in test [1], in test [2], in [3], in test [16], in test [8] and in test [9] was “inactive” in each case. Further, the Potency entry in test [14] and in test [15] was “inactive” throughout. For the same compound, the Potency entry in [4] was “inactive and 62.2 µM (active)”; in test [10] it was 20 µM (active) and 31.7 µM (active) and 60.8 µM (active); in [11] it was 39.9 µM (active) and 20.4 µM (active); in test [12], 39.9 µM (active) and 32.3 µM (active); in test [13] it was 63.3 µM (active) and 39.9 µM (active) and 57.4 µM (active).
As for `CN(C)[C@@H]1C(=O)C(C(N)=O)=C(O)[C@@]2(O)C(=O)C3=C(O)c4c(O)cccc4[C@@](C)(O)[C@H]3[C@H](O)[C@@H]12`, the Potency entry in test [1], in test [2], in test [3], in test [4], in test [7] and in test [10] was “inactive” throughout. In addition, the Potency entry in test [11], in test [13], in test [14] and in test [15] was “inactive” each time. Further, the max activation in test [5] was -4.55% (inactive) and -1.55% (inactive). Moreover, the compound was classed as inactive in test [6]. Moreover, the Potency in test [12] was 61.8 µM (active) and 39.6 µM (active).
As for `COCC(=O)N(c1c(C)cccc1C)C(C)C(=O)OC` (stereo not drawn), the Potency entry in test [1], in test [2], in [3], in [4], in test [8] and in test [9] was “inactive” in each case. For the same compound, the Potency entry in test [10], in [13], in test [14] and in test [15] was “inactive” throughout. In test [5], the max activation was 0.174% (inactive). In addition, the Potency is 41 µM (active) and 39.8 µM (active) and inactive in test [11]; 70.9 µM (active) and inactive in test [12].
`C1CCC(NC2CCCCC2)CC1`: the Potency result in test [1], in test [2], in [3], in test [4], in [7] and in test [8] was “inactive” each time. The Potency entry in [9], in [12], in [13], in test [14] and in test [15] was “inactive” throughout. Moreover, the max activation in test [5] was -0.555% (inactive). For the same compound, the compound was called inactive in test [6]. Moreover, in [10], the Potency was 1.47 µM (active) and 252 nM (active) and 246 nM (active).
With `COP(=O)(OC)C(O)C(Cl)(Cl)Cl` (stereo not drawn), the Potency entry in test [1], in test [2], in test [3], in test [16] and in test [14] was “inactive” each time.

The record behind these values is PubChem BioAssay (Tox21).
